Experimental data reported in the supplement of paper PMC11732987, “Enantioselective OTUD7B fragment discovery through chemoproteomics screening and high-throughput optimisation” (Communications Chemistry, 2025).

How the values were obtained:
Test in all cases: log2 ratio of Biotin-Ahx-Ub-VS probe labelling (fragment/DMSO); higher = less target engagement (more negative = stronger competition), active = hit call of the paper (q ≤ 0.05, log2 ratio ≤ -1)
Conditions in all cases: compound concentration: 200 uM; treatment time: 3 h
USP34 = USP34 (UniProt Q70CQ2)
In short: (§1)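 Using Biotin-Ahx-Ub-VS at 0.5 µM final for 1 h, DUBs were labelled in HEK293T lysate (495 µg per sample) that had first been treated in triplicate with fragment at 200 µM or vehicle for 3 h. NeutrAvidin enrichment, LysC and trypsin digestion and diaPASEF LC-MS/MS followed. Spectronaut label-free quantities were global-median-normalised. Values are average log2 fragment/vehicle ratios by unpaired t-test, using proteins with ≥2 unique peptides.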

USP36 = biological target: T1, USP36 (UniProt Q9P275)
T1 sequence (whole entry): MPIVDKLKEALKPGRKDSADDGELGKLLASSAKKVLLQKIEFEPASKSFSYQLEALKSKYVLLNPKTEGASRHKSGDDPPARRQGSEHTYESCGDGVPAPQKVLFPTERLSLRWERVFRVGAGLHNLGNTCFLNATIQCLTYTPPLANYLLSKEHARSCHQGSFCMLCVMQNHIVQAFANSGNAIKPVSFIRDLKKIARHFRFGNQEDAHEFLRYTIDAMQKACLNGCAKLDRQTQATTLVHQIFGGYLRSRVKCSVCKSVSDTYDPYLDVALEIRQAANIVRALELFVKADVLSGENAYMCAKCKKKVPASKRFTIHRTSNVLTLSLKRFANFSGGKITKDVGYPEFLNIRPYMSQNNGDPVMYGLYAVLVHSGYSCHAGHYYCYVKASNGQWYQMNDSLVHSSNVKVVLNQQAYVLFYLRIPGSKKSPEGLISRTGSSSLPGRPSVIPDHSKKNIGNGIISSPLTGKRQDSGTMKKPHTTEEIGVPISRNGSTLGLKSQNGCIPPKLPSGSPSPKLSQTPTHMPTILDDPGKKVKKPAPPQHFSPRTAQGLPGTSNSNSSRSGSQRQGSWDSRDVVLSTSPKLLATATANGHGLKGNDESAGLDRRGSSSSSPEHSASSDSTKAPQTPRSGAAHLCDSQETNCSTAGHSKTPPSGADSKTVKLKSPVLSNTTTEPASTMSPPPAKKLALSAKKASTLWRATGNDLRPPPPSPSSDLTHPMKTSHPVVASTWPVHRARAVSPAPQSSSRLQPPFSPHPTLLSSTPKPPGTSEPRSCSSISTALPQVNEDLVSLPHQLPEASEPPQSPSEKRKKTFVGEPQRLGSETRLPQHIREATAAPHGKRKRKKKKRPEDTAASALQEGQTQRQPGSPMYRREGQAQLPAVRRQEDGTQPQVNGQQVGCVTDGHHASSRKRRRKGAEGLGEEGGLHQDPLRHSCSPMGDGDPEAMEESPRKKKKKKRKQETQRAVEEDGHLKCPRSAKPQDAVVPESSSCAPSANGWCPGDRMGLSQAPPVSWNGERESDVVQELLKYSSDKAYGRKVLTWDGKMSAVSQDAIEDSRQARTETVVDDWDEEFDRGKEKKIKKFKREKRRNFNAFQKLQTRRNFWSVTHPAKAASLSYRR
In short: as §1

USP38 = biological target: T2, USP38 (UniProt Q8NB14)
T2 sequence (whole entry): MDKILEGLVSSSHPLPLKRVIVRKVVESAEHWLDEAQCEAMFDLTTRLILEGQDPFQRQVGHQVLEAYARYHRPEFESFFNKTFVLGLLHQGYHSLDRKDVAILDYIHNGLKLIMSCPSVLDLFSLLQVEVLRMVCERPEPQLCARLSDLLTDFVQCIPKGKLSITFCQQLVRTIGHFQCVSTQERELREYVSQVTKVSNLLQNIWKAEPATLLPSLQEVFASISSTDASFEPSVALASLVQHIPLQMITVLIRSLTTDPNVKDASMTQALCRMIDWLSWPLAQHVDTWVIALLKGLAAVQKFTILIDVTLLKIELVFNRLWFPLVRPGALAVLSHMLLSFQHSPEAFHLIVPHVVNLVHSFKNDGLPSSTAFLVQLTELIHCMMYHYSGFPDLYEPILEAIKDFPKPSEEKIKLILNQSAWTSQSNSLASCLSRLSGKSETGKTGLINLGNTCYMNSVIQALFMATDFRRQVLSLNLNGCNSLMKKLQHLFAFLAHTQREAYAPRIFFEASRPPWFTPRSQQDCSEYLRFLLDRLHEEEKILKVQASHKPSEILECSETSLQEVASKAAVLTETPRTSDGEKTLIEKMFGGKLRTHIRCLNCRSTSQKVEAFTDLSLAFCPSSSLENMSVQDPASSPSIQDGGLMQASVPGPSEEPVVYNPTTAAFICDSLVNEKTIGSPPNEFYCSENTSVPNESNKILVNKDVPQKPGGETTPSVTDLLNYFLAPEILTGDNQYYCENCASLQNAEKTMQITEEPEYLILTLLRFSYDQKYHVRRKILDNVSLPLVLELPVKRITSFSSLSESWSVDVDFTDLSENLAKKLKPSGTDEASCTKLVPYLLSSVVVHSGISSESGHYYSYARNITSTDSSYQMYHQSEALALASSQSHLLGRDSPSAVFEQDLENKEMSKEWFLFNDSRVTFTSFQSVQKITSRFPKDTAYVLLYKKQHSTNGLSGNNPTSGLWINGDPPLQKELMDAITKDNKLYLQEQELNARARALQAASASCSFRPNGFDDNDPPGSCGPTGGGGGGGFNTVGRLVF
In short: as §1

USP39 = biological target: T3, USP39 (UniProt Q53GS9)
T3 sequence (whole entry): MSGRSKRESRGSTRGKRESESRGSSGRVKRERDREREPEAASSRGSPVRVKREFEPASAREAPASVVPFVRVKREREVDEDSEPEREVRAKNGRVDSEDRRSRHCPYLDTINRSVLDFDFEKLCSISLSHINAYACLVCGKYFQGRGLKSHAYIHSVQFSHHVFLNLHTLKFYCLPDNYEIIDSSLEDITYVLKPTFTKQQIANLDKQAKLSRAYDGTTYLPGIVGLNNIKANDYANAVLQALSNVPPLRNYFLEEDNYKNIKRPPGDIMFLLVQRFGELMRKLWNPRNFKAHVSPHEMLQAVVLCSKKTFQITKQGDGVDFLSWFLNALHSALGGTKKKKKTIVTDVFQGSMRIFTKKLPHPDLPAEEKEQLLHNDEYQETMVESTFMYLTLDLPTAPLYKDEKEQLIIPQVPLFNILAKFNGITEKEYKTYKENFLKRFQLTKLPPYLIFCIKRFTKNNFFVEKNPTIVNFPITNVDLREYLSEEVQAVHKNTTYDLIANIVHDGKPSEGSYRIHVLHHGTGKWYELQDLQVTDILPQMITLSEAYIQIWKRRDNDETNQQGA
In short: as §1

USP4 = biological target: T4, USP4 (UniProt Q13107)
T4 sequence (whole entry): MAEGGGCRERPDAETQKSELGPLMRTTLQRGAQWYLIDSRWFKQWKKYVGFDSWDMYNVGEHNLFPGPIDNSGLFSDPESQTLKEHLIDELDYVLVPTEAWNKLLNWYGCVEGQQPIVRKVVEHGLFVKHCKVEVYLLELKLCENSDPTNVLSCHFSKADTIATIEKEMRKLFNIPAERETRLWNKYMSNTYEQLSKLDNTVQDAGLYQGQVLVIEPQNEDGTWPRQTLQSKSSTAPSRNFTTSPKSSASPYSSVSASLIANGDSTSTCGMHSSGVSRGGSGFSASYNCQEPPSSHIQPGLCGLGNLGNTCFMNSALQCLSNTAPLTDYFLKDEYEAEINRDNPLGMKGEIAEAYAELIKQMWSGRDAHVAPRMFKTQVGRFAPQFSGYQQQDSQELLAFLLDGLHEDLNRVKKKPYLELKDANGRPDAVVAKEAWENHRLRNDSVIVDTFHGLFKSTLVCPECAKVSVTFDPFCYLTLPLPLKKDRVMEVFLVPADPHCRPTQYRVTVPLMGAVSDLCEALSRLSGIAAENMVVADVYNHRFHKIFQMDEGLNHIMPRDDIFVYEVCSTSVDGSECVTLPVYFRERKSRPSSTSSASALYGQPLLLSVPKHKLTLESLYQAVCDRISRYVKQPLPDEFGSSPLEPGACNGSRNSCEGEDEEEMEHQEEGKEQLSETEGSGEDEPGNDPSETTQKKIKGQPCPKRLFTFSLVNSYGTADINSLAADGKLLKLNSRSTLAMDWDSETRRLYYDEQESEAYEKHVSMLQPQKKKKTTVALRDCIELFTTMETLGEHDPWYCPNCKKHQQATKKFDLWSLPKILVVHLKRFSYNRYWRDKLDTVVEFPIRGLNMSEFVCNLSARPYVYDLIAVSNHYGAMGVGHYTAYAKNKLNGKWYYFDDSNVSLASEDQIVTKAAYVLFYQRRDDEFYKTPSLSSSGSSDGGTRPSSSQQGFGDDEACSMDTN
In short: as §1

Measured: log2 ratio of Biotin-Ahx-Ub-VS probe labelling

Chain of USP34 (Q70CQ2 whole entry, the tested form may be a part): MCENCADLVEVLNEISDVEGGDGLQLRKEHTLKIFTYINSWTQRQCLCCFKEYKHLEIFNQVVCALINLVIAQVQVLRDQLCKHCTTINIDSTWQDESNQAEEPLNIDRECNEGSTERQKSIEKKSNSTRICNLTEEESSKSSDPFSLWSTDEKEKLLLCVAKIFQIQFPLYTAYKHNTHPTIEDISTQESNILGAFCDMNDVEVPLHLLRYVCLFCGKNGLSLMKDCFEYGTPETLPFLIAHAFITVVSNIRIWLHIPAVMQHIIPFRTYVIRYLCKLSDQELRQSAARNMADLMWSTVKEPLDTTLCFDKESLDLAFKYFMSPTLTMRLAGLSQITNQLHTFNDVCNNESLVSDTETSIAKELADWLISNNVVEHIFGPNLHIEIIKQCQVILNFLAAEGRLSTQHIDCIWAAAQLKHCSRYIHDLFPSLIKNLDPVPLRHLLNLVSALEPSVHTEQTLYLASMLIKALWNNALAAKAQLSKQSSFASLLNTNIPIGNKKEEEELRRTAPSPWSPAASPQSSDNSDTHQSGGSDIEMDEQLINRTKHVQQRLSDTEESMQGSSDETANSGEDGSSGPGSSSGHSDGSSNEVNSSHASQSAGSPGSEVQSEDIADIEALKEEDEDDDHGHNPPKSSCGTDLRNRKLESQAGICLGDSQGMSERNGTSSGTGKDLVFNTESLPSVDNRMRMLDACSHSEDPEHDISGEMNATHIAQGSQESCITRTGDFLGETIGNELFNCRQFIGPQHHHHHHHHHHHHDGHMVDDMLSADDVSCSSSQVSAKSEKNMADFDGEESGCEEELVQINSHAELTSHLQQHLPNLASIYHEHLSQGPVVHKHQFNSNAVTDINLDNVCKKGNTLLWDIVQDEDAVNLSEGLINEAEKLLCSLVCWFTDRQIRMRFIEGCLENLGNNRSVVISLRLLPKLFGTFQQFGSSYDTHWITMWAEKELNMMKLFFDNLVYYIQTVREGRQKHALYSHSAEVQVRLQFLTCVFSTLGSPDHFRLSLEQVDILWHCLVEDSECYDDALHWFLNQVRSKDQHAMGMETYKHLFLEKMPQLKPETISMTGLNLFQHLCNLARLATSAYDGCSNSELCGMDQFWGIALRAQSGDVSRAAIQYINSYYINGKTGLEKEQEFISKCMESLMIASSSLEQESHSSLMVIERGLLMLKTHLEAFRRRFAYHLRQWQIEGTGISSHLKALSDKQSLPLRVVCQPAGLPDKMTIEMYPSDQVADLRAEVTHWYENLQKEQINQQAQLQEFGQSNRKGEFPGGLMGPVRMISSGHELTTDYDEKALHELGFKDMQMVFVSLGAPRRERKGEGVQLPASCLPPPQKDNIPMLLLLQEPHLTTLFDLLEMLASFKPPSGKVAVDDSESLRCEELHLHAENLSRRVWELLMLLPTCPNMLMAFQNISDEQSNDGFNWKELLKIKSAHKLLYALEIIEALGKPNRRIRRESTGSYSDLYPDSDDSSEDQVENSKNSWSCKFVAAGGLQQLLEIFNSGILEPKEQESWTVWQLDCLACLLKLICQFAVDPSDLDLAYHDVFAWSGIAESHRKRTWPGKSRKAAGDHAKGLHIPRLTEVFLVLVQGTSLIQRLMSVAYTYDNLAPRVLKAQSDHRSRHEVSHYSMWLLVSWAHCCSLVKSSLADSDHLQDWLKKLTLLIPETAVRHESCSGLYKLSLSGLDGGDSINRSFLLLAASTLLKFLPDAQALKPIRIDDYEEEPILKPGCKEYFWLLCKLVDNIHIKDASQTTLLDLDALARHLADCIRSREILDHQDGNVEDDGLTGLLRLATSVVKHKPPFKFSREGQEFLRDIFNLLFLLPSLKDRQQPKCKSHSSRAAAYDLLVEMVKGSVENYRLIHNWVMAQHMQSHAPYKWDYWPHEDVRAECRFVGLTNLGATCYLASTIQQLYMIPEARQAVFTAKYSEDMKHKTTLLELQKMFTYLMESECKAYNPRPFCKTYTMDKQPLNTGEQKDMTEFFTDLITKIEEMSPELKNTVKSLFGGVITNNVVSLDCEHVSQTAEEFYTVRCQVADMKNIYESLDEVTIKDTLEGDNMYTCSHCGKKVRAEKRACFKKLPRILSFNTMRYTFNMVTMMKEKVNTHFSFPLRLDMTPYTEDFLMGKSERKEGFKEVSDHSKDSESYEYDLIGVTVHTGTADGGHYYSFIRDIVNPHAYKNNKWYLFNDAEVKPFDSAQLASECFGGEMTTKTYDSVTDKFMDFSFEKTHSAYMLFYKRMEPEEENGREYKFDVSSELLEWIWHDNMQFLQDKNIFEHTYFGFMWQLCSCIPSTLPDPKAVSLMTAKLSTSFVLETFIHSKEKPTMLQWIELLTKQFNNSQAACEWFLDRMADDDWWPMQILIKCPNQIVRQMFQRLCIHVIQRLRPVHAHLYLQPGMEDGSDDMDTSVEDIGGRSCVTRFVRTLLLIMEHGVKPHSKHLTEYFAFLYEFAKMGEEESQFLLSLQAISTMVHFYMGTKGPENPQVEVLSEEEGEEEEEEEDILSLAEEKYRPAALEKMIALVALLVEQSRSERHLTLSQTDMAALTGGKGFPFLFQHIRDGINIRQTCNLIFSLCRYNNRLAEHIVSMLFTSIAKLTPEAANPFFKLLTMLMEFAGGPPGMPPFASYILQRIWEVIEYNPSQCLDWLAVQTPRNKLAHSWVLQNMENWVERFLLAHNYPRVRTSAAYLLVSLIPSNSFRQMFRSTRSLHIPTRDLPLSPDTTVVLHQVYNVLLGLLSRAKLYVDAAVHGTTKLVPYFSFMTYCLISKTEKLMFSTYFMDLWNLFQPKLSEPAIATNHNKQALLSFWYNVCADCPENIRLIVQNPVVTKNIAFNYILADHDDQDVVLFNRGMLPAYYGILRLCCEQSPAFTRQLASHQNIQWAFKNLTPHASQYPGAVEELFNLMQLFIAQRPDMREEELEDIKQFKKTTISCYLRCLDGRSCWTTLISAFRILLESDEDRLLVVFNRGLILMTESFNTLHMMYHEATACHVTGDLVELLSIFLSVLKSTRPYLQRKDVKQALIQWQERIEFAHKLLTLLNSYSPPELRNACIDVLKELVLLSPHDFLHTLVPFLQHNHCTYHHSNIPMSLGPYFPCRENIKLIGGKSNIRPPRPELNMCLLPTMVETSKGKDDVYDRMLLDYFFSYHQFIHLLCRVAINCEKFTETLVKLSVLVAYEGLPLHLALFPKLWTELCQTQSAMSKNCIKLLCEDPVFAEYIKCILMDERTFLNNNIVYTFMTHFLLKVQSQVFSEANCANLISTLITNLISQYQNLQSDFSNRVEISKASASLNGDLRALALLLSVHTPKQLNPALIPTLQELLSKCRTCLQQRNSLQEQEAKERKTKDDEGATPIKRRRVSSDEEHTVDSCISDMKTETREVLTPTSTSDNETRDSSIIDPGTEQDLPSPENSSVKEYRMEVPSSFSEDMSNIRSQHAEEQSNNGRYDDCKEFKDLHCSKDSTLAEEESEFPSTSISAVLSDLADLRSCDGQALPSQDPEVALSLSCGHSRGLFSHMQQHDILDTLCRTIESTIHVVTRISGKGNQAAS

O=C(CCl)Nc1cccc(C(=O)N2CCSCC2)c1
inactive: USP34 -0.185 | USP36 0.0297 | USP38 -0.0941 | USP39 0.29 | USP4 -0.272
